# In the library only some 1.4% were active in any assay of this set; here they are far more common.
# EPAC1 agonist = EPAC1 (human) agonism. Potency, µM (top dose mostly 154 µM), most hits filed as activators. 360,000 tested, 0.073% active. EPAC1 agonist qHTS, biochemical assay; response scale: 100% = response to 6.5 mM cAMP. AID 720707; also: nearly all actives have a fitted effect of over 60% in size
#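 Nucleotide exchange assay: 100 nM EPAC1 with 250 nM Rap1B loaded with BODIPY-GDP and 50 uM GDP, room temperature. Fluorescence (480/540 nm) read every 5 min for 30 min; signal change normalized to 6.5 mM cAMP as full agonist.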
# EPAC2 agonist = EPAC2 (human) agonism; EPAC2 activation, biochemical qHTS; response scale: 100% = 6.5 mM cAMP response; Potency, µM (series often up to 154 µM), usual class: activators; 360,000 tested, 0.079% active; also: nearly all actives have a fitted effect of over 50% in size
#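 In this primary screen, activation is scored as increased exchange of BODIPY-GDP from Rap1B by 100 nM EPAC2, with 50 uM GDP as competitor. Signal is normalized to the 6.5 mM cAMP agonist control.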
# hERG WT inh = inhibitors of human wildtype KCNH2 potassium channel. 340,000 tested, 0.37% active. U2OS, BacMam KCNH2, thallium flux FluxOr; hits give low values. activity change, % at 1.84 µM. Q12809;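 active = maximum activity change below -70%; inconclusive = maximum activity change between -70% and -50%; inactive = maximum activity change above -50%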
# Target sequence (Q12809 whole entry, looked up): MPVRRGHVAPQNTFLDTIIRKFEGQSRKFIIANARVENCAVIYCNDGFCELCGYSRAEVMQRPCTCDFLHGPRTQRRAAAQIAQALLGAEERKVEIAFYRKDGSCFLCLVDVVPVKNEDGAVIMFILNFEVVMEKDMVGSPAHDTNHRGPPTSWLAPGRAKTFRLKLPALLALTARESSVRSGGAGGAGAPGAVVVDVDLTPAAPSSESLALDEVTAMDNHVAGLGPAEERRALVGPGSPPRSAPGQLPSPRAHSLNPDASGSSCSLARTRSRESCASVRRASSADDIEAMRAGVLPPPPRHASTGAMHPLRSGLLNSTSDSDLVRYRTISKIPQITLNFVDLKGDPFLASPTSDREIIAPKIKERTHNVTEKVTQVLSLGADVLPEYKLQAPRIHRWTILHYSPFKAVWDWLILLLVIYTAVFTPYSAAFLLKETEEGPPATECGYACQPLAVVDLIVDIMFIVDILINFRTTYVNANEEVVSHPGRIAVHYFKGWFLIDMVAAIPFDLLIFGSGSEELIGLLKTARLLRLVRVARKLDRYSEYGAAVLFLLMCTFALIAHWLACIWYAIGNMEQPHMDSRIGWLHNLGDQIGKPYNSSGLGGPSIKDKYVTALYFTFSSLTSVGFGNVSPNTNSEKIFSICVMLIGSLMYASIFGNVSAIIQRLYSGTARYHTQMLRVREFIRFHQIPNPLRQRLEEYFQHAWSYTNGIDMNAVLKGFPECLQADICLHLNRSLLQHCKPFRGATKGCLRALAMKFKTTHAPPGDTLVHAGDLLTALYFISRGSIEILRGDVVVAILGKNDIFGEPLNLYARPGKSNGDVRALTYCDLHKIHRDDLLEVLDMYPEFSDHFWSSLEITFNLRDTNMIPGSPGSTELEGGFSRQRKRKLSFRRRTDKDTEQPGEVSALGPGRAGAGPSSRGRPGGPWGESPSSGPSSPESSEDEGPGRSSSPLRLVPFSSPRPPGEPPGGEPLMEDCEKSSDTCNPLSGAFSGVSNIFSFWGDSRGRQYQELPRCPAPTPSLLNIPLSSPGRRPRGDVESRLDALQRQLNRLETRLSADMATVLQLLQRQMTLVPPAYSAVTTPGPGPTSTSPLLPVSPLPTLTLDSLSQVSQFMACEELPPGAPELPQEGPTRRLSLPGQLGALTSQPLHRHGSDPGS
#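 U2OS cells transduced with wild-type KCNH2 virus are loaded with FluxOr dye for 45 min, and thallium flux is measured in kinetic reads before and after stimulation buffer. Rate constants are normalized to DMSO controls.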
# KCNH2 3.1 inh = KCNH2 3.1 (human) potassium channel inhibition | U2OS KCNH2 3.1, thallium flux FluxOr; hits give low values | activity change, % (tested at about 1.8 µM) | 340,000 tested, 0.95% active | AID 720553;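 active = maximum activity change below -70%; inconclusive = maximum activity change from -70% to -50%; inactive = maximum activity change above -50%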;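 also: thallium influx rate constant from kinetic fluorescence after stimulation buffer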
#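 Thallium flux read-out: FluxOr dye with Red40 quencher in HBSS/HEPES, 45 min at RT. Rate constants from kinetic reads were normalized to positive and negative DMSO controls. Cells: U2OS virally expressing the 3.1 isoform.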
# EPAC1 antagonist = antagonists of human EPAC1; 360,000 tested, 0.14% active; EPAC1 GEF assay, Rap1b-BODIPY-GDP exchange fluorescence; Potency, µM (titrated, usually from 115 µM), usual class: inhibitors; O95398; also: nearly all actives have a fitted effect of over 50% in size
# EPAC2 antag = EPAC2 (human) antagonism | Potency, µM (top dose mostly 114 µM), most hits filed as inhibitors | 360,000 tested, 0.18% active | EPAC2 GEF exchange of Rap1B-BODIPY-GDP, fluorescence | AID 720708; also: nearly all actives have a fitted effect of over 45% in size
# Numbers stand for hits; 0 = inactive; ? = inconclusive; - = no result given; [ ] = remark or other dose. Unless noted, calls follow the shape of the dose curve; as a rule, active = well fitted curve in the direction sought with a large enough effect; inconclusive = small, poorly fitted or top-dose-only effect, or another doubt; inactive = no such curve, though single readings can be large; an effect the other way counts as inactive or inconclusive.
SMILES,EPAC1 agonist,EPAC2 agonist,hERG WT inh,KCNH2 3.1 inh,EPAC1 antagonist,EPAC2 antag
Cc1ccc(-n2nnnc2CCl)cc1,0,0,0,0,0,0
Cn1c(/C(C#N)=N/O)nc2ccccc21,0,0,0,0,0,0
Cc1cccc(C)c1NC(=O)C1(C)CSCC(=O)N1CCc1c[nH]c2ccccc12 (stereo not given),0,0,-,-,0,0
Nn1c(SCC(=O)Nc2cccc(Br)c2)nnc1C1CC1,0,0,0,0,0,0
CC(Sc1nc2ccccc2c(=O)n1C)C(=O)N(C)C1CCCCC1 (stereo not given),0,0,0,0,0,0
Cc1cc(NC(=O)C(C)SCC(=O)NCc2ccc(F)cc2)no1 (stereo not given),0,0,0,0,0,0
CSCCC(C)N1CCC(Oc2ccc(C(=O)NCc3ccccn3)cc2)CC1 (stereo not given),0,0,0,0,0,0
CCn1nc(C)c(CN2CCC(C(=O)Nc3cccc(-c4cccc(Cl)c4)c3)CC2)c1C,0,0,-94,-95,0,0
COc1ccc(-c2nc3cc(C)ccn3c2NCc2ccc3c(c2)OCO3)cc1,0,0,-83,-81,0,0
N#Cc1c(-c2ccccc2)nc(SCC(=O)N2c3ccccc3Sc3ccccc32)[nH]c1=O,0,0,0,0,79µM,8.9µM
CC1CCC(N2CCN(c3ccc([N+](=O)[O-])cc3)CC2)CC1 (stereo not given),0,0,?,-112,0,0
COc1ccc2oc3cc(NCCN(C)C)ccc3c(=O)c2c1,0,0,-,-,0,0
Cc1ccc(S(=O)(=O)N2CCCCC2)cc1C(=O)NCCC1=CCCCC1,112µM,0,0,0,0,0
COc1ccc(-c2nc(-c3ccc(NC(=O)c4ccncc4)cc3)no2)cc1OC,0,0,0,0,0,0
COc1ccc(S(=O)(=O)N2CCC(C(=O)NCCC(=O)NCc3cccnc3)CC2)cc1,0,0,-74,0,0,0
N#Cc1c(-c2ccccc2)nc(SCC(=O)Nc2ccccc2)[nH]c1=O,0,0,0,0,0,0
O=C(NCc1ccccc1)c1ccc2nc(-c3ccco3)c(-c3ccco3)nc2c1,0,0,0,0,32µM,0
CCc1ccc(C(=O)Nc2ccc(OC)c(S(=O)(=O)N3CCOCC3)c2)cc1,0,0,0,0,0,0
Cc1ccc(C)c(-n2c3nc(=O)[nH]c(=O)c-3cc3cc([N+](=O)[O-])ccc32)c1,0,0,0,0,56µM,0
O=C(NCCCc1ccccc1)c1ccc(CS(=O)Cc2ccc(Cl)cc2)o1 (stereo not given),0,0,0,-85,?,0
CC1(C(=O)NS(=O)(=O)c2ccc3c(c2)CCO3)CCN1C(=O)C1(c2ccc(Cl)cc2)CCC1 (stereo not given),0,0,-,-,50µM,?
COc1ccc(CNCC(O)(c2ccc(F)cc2)c2ccc(F)cc2)cc1,0,0,0,-105,0,0
CCN(C(=O)COC(=O)c1cc(S(=O)(=O)N(C)C)ccc1Cl)C1CCS(=O)(=O)C1 (stereo not given),0,0,0,0,0,0
Cc1ccc(NC(=O)c2ccccc2NC(=O)Cc2ccccc2)cc1,0,0,0,0,0,0
COc1ccc(C(=O)C(c2ccccc2)N2CCOCC2)cc1 (stereo not given),0,0[15.6 µM],0,0,0,0
SMILES,EPAC1 agonist,EPAC2 agonist,hERG WT inh,KCNH2 3.1 inh,EPAC1 antagonist,EPAC2 antag
COC(=O)[C@@]12CCCCN1[C@H](c1ccc(-c3ccc(F)cc3)c(OC)c1)[C@H]1C(=O)N(C)C(=O)[C@H]12,0,0,0,-95,0,0
Cc1nn(-c2ccccc2)c(C)c1NC(=O)COc1cc(F)ccc1[N+](=O)[O-],0,0,0,0,0,0
CCN(CC(=O)Nc1c(F)cccc1F)C(=O)CCCN1C(=O)c2cccc3cccc(c23)C1=O,0,0,0,0,0,0
CCOC(=O)C1(Cc2cccc(OC)c2)CCN(CCO)CC1,0,0,0,0,0,0
O=Cc1cc(N=Nc2ccc(S(=O)(=O)O)cc2)ccc1O,0,0,0,0,0,0
O=C(CCc1nc(-c2ccccc2)no1)NCCc1ccccc1,0,0,0,-90,0,0
Cc1ccc(C(=O)c2c3ccc(C(F)(F)F)cc3[n+]([O-])n2CCCC(N)=O)cc1,0,0,0,-79,0,0
COc1ccc(/C=C/CN2CCCC(C(=O)c3ccc(OC)c(F)c3)C2)cc1 (stereo not given),0,0,0,-90,0,0
COCCNC(=O)C1(C)CCCN(Cc2cn(C)c3ccccc23)C1 (stereo not given),0,0,-,-,0,0
CCc1nn(CCCC(=O)N2CCN(c3cccc(C)c3C)CC2)c(=O)c2cc3occc3n12,0,0,0,0,0,0
O=C1S/C(=C\c2ccc(N3CCOCC3)o2)C(=O)N1Cc1ccc(F)cc1,0,112µM,0,0,0,0
CC1CCN(c2ccc(C=O)o2)CC1,0,0,-,-195.9,0,0
COc1cccc(OC)c1OCCCN1CCC(Cc2ccccc2)CC1,0,0,0,-70,0,0
COc1ccc(C(=O)N[C@H](C(=O)N2CCN(c3ccccc3F)CC2)C(C)C)cc1,0,0,0,0,0,0
COc1ccc(NC(=O)c2ccc(-c3ccccc3)cc2)cc1S(=O)(=O)N1CCOCC1,0,0,0,-71,0,0
Cc1ccc(Nc2nc(-c3c(C)nc4ccccn34)cs2)cc1,0,0,0,-78,0,0
COc1cc(C)c(CN2CCN(CC(=O)Nc3ccccc3C(=O)NC3CC3)CC2)cc1OC,0,0,-82.6,-106.6,0,0
N#C/C(=C\c1ccc(N2CCOCC2)c([N+](=O)[O-])c1)c1nc2ccccc2[nH]1,0,0,0,0,0,0
Cc1ccc(NC(=S)/C(C#N)=C2/Nc3ccccc3S2)cc1,0,0,0,0,?,20µM
O=C(CN1CCC(C(O)(c2ccccc2)c2ccccc2)CC1)Nc1cc(Cl)ccc1Cl,0,0,0,0,0,0
O=C(CN1CCN(c2ccc([N+](=O)[O-])cc2)CC1)c1ccccc1,0,0,0,0,0,0
CCCCN(C)C(=O)c1ccc(Nc2nc(C(N)Cc3ccc(C(F)(F)F)cc3)cs2)nc1 (stereo not given),0,0,-,-,0,0
Cc1cc(F)c(F)c(C(=O)N2CCC(C)CC2)c1Cl,0,0,0,-135,0,0
COc1ccc(C(=O)C2CCCN(C/C=C/c3ccccc3OC)C2)c(OC)c1 (stereo not given),0,0,0,-71,0,0
CN(C)Cc1c(C(=O)N/N=C/c2ccc(OCc3c(F)cccc3Cl)cc2)nnn1-c1nonc1N,0,0,0,-86,0,0
CC1CCCCN1CCCNC(=O)C1CCN(c2nnc(-n3cccc3)s2)CC1 (stereo not given),0,0,0,-200.7,0,0

# Compound activity: PubChem BioAssay, National Center for Advancing Translational Sciences (NCATS)
